# Assay results reported in PubChem BioAssay (NCI).
# Several values for one entry are separate records, joined by “and”; a condition that tells them apart may be missing. Identical values can stand only once. This is part of a sample that, as a whole, favours compounds with a hit. Of some 83,000 tested, about 20% had one in any assay.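 Compound tested at a single concentration for 48 hours in 96-well plates; a percent growth value below 10 was scored as active.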 Activity calls are given as the source filed them.
# Legend:
# Assay in all cases: NCI-60 one-dose screen, 48 h (100 = growth as untreated, 0 = no growth, -100 = all killed)
# [1] = system: NCI/ADR-RES ovarian; details: 10 µM unless noted
# [2] = system: T-47D breast
# [3] = system: MDA-MB-435 melanoma; details: 10 µM unless noted
# [4] = system: SW-620 colon
# [5] = system: MCF7 breast
# [6] = system: HCT-116 colon
# [7] = system: HCC-2998 colon
# [8] = system: KM12 colon
# [9] = system: BT-549 breast
compound,measurement,setting,value
Cc1c2ccncc2c(C)c2c1[nH]c1ccccc12,growth,[1],-46.9% (active)
same,growth,[2]; 10 µM unless noted,-56.1% (active)
same,growth,[3],-89.6% (active)
same,growth,[4]; 10 µM unless noted,-64.1% (active)
same,growth,[5]; 10 µM unless noted,-15.9% (active)
same,growth,[6]; 10 µM unless noted,-57% (active)
same,growth,[7]; 10 µM unless noted,-96.8% (active)
same,growth,[8]; 10 µM unless noted,-69.3% (active)
Cc1ccc(C(=O)O[C@H](C(=O)O)[C@H](OC(=O)c2ccc(C)cc2)C(=O)O)cc1,growth,[1],99.1% (inactive)
same,growth,[9]; 10 µM unless noted,101% (inactive)
same,growth,[3],104% (inactive)
same,growth,[4]; 10 µM unless noted,105% (inactive)
same,growth,[5]; 10 µM unless noted,105% (inactive)
same,growth,[6]; 10 µM unless noted,103% (inactive)
same,growth,[7]; 10 µM unless noted,111% (inactive)
same,growth,[8]; 10 µM unless noted,112% (inactive)
Nc1ccc2c(c1)Cc1cc(N)ccc1-2,growth,[1],96.2% (inactive)
same,growth,[2]; 10 µM unless noted,67.3% (inactive)
same,growth,[3],91.8% (inactive)
same,growth,[4]; 10 µM unless noted,98.9% (inactive)
same,growth,[5]; 10 µM unless noted,59.9% (inactive)
same,growth,[6]; 10 µM unless noted,97.9% (inactive)
same,growth,[7]; 10 µM unless noted,96.2% (inactive)
same,growth,[8]; 10 µM unless noted,82.6% (inactive)
O=C(O)CCCc1ccc(N(CCCl)CCCl)cc1,growth,[2]; 10 µM,87.2% (inactive) and 74.8% (inactive)
same,growth,[2]; 75 µM,27.3% (inactive)
same,growth,[9]; 10 µM,86.7% (inactive) and 96.5% (inactive)
same,growth,[9]; 75 µM,11.7% (inactive)
same,growth,[4]; 10 µM,86.5% (inactive) and 82.8% (inactive)
same,growth,[4]; 75 µM,51.3% (inactive)
same,growth,[5]; 10 µM,80.9% (inactive) and 68.4% (inactive)
same,growth,[5]; 75 µM,24.9% (inactive)
same,growth,[6]; 10 µM,84.4% (inactive) and 87% (inactive)
same,growth,[6]; 75 µM,32.1% (inactive)
same,growth,[7]; 10 µM,85.1% (inactive) and 87.7% (inactive)
same,growth,[7]; 75 µM,6.85% (active)
same,growth,[8]; 10 µM,105% (inactive) and 98% (inactive)
same,growth,[8]; 75 µM,65.3% (inactive)
CN1[C@@H](CC(=O)c2ccccc2)CCC[C@H]1CC(=O)c1ccccc1,growth,[1],99% (inactive)
same,growth,[2]; 10 µM unless noted,103% (inactive)
same,growth,[4]; 10 µM unless noted,112% (inactive)
same,growth,[5]; 10 µM unless noted,93.3% (inactive)
same,growth,[6]; 10 µM unless noted,101% (inactive)
same,growth,[7]; 10 µM unless noted,126% (inactive)
same,growth,[8]; 10 µM unless noted,110% (inactive)
C(=NC1CCCCC1)=NC1CCCCC1,growth,[2]; 10 µM unless noted,104% (inactive) and 14.6% (inactive)
same,growth,[9]; 10 µM unless noted,113% (inactive) and 91.1% (inactive)
same,growth,[3],101% (inactive) and 88.4% (inactive)
same,growth,[4]; 10 µM unless noted,106% (inactive) and 88.6% (inactive)
same,growth,[5]; 10 µM unless noted,100% (inactive) and 87.2% (inactive)
same,growth,[6]; 10 µM unless noted,93.6% (inactive) and 81.4% (inactive)
same,growth,[7]; 10 µM unless noted,105% (inactive) and 87.7% (inactive)
same,growth,[8]; 10 µM unless noted,109% (inactive) and 95.7% (inactive)
Cc1c(C)c(N)c(C)c(C)c1N,growth,[1],96.1% (inactive)
same,growth,[2]; 10 µM unless noted,92.6% (inactive)
same,growth,[9]; 10 µM unless noted,104% (inactive)
same,growth,[4]; 10 µM unless noted,51.8% (inactive)
same,growth,[6]; 10 µM unless noted,59.3% (inactive)
same,growth,[7]; 10 µM unless noted,106% (inactive)
same,growth,[8]; 10 µM unless noted,98.4% (inactive)
O=C(O)c1cc([N+](=O)[O-])cc([N+](=O)[O-])c1,growth,[1],106% (inactive)
same,growth,[9]; 10 µM unless noted,94.3% (inactive)
same,growth,[3],101% (inactive)
same,growth,[4]; 10 µM unless noted,105% (inactive)
same,growth,[6]; 10 µM unless noted,85.4% (inactive)
same,growth,[7]; 10 µM unless noted,107% (inactive)
same,growth,[8]; 10 µM unless noted,103% (inactive)
Cc1ccccc1-n1c(/C=C\c2ccccn2)nc2ccccc2c1=O,growth,[1],-19.9% (active)
same,growth,[2]; 10 µM unless noted,49.1% (inactive)
same,growth,[3],66.5% (inactive)
same,growth,[4]; 10 µM unless noted,68.9% (inactive)
same,growth,[6]; 10 µM unless noted,44% (inactive)
same,growth,[7]; 10 µM unless noted,38.2% (inactive)
same,growth,[8]; 10 µM unless noted,65.4% (inactive)
COc1ccc(/C=C(/C)[N+](=O)[O-])cc1OC,growth,[1],74.7% (inactive) and 3.26% (active)
same,growth,[2]; 10 µM unless noted,2.51% (active) and -36.5% (active)
same,growth,[9]; 10 µM unless noted,60.2% (inactive)
same,growth,[4]; 10 µM unless noted,-71.8% (active) and -74.3% (active)
same,growth,[6]; 10 µM unless noted,-69.8% (active) and -100% (active)
same,growth,[7]; 10 µM unless noted,35.9% (inactive) and 59.2% (inactive)
same,growth,[8]; 10 µM unless noted,49% (inactive) and 37.1% (inactive)
Cc1ccc(S(=O)(=O)n2cc([C@@]3(O)C[C@H](CSC#N)OC3=O)c3ccccc32)cc1,growth,[1],82.2% (inactive)
same,growth,[2]; 10 µM unless noted,62.8% (inactive)
same,growth,[9]; 10 µM unless noted,70.9% (inactive)
same,growth,[4]; 10 µM unless noted,36.1% (inactive)
same,growth,[5]; 10 µM unless noted,23.6% (inactive)
same,growth,[6]; 10 µM unless noted,45.6% (inactive)
same,growth,[7]; 10 µM unless noted,25.1% (inactive)
same,growth,[8]; 10 µM unless noted,68.7% (inactive)
COCC1OC2OC3C(COC)OC(OC4C(COC)OC(OC5C(COC)OC(OC6C(COC)OC(OC7C(COC)OC(OC8C(COC)OC(OC1C(O)C2O)C(O)C8O)C(O)C7O)C(O)C6O)C(O)C5O)C(O)C4O)C(O)C3O (centres undefined) (tested in a mixture with another compound),growth,[1],127% (inactive)
same,growth,[2]; 10 µM unless noted,113% (inactive)
same,growth,[3],117% (inactive)
same,growth,[4]; 10 µM unless noted,109% (inactive)
same,growth,[5]; 10 µM unless noted,101% (inactive)
same,growth,[6]; 10 µM unless noted,120% (inactive)
same,growth,[7]; 10 µM unless noted,89.4% (inactive)
same,growth,[8]; 10 µM unless noted,109% (inactive)
CNC(=O)CCl,growth,[1],103% (inactive)
same,growth,[9]; 10 µM unless noted,101% (inactive)
same,growth,[3],101% (inactive)
same,growth,[4]; 10 µM unless noted,107% (inactive)
same,growth,[6]; 10 µM unless noted,99.6% (inactive)
same,growth,[7]; 10 µM unless noted,95.1% (inactive)
same,growth,[8]; 10 µM unless noted,108% (inactive)
O=S1(=O)OCCO1,growth,[1],99.7% (inactive)
same,growth,[9]; 10 µM unless noted,117% (inactive)
same,growth,[4]; 10 µM unless noted,101% (inactive)
same,growth,[5]; 10 µM unless noted,98.8% (inactive)
same,growth,[6]; 10 µM unless noted,102% (inactive)
same,growth,[7]; 10 µM unless noted,110% (inactive)
same,growth,[8]; 10 µM unless noted,99.2% (inactive)
CC/C(=C(\c1ccc(OCCN2CCOCC2)cc1)c1ccc(OC(=O)Cc2ccccc2)cc1)c1ccc(Cl)cc1,growth,[2]; 10 µM unless noted,63.5% (inactive)
same,growth,[9]; 10 µM unless noted,104% (inactive)
same,growth,[3],107% (inactive)
same,growth,[4]; 10 µM unless noted,99.9% (inactive)
same,growth,[5]; 10 µM unless noted,75.8% (inactive)
same,growth,[6]; 10 µM unless noted,97.3% (inactive)
same,growth,[7]; 10 µM unless noted,106% (inactive)
same,growth,[8]; 10 µM unless noted,101% (inactive)
